Among all 150,000 compounds or so, about 540 (0.36%) showed an effect of 50% or more. The entries come from a sample that favours strong results as a whole.
system: Plasmodium falciparum; test: Primary screen in NF54 nanoGlo assay, in single point, at 2uM, 72h; a lower Z score goes with more inhibition; type: functional, Erythrocyte; conditions: timepoint 72 hour

Compound | % Inhibition | Z score
CCc1cccc(N(C(=O)c2ccc(NC(C)=O)cc2)C2(C(=O)NCc3ccccc3)CCN(C(C)=O)CC2)c1 | 0% | 0
Cc1nc(CN2C[C@@H](CO)[C@H](c3ccc(Cl)cc3)C2)co1 | 4% | -0.83
CN1CCN(CC(=O)N2CCC3(CC2)OCCO3)c2ccc(Cl)cc21 | -13% | 2.46
O=S(=O)(NC12CCCC1CNC2)c1onc(C2CC2)c1Cl (stereo unspecified) | 94% | -8.97
c1cc(N2CC[C@@]3(CCCNC3)C2)c2sccc2n1 | 98% | -16.03
CN(C)c1ccnc(N2C[C@@H](c3ccc4c(c3)OCO4)[C@@H]3[C@H]2C2CCN3CC2)n1 | -7% | 0.91
CCC(=O)Nc1ccc(C)c(NC(=O)C2(c3ccccc3)CCN(C)CC2)c1 | -9% | 1.09
CCOc1ccccc1NC(=O)c1ccc2oc(=O)n(Cc3ccc(F)cc3)c2c1 | 2% | -0.31
C[C@@H](Cc1ccc(F)cc1)NCC(C)(C)C(N)=O | -4% | 0.56
O=C(Cc1ccc(O)c(F)c1)N1C[C@H]2c3ccccc3OC[C@@]2(C(=O)O)C1 | -2% | 0.24
O=C(c1ccccc1)c1cc(Cl)ccc1NC(=O)C1CCN(C(=O)c2ccco2)CC1 | 1% | -0.14
CC(=O)N(C1CCN(Cc2ccccc2)CC1)C1(C(=O)Nc2ccc3[nH]ccc3c2)CCN(C)CC1 | 92% | -11.04
CCc1cc(CN[C@@H](C)Cc2ccc(F)cc2)on1 | -5% | 0.53
CCCS(=O)(=O)NC[C@H]1C[C@@H]2CCN1C[C@@H]2c1cc(C(CC)CC)nc(-c2ccncc2)n1 | 35% | -3.34
C=CCCC(CN1C[C@H]2CC=CC[C@H]2C1)Oc1ncccn1 (stereo partly specified) | -8% | 1.33
COc1cccc(CNC(=O)N2CC[C@@H]3CCN(C)C[C@@H]32)n1 | 88% | 0.42
Cc1ccc(C)n1[C@@H](Cc1cnc[nH]1)C(=O)O | -1% | 0.15
CCOc1ccccc1NC(=O)CN1CC=C(c2cnn(C)c2)CC1 | -1% | 0.1
N#Cc1ccc(N[C@H]2CCN(C3CCOCC3)C2=O)cc1C(F)(F)F | 1% | -0.05
CN(C(=O)CCC(F)(F)F)C1CC2CCC(C1)N2 (stereo unspecified) | -19% | 1.62
CC(C)c1ncc(C(=O)N[C@H]2CN3CCC2CC3)cn1 | 2% | -0.19

Compound | % Inhibition | Z score
Cc1cc(Cl)cc2c(N3CC[C@@]4(O)CCNC[C@H]4C3)ccnc12 | 3% | -0.52
CC(NC[C@H](C)O)C(C)(C)c1ccc(F)cc1 (stereo partly specified) | -3% | 0.44
COc1ccc(-c2csc(-n3cc(C4=CCN(CCO)CC4)cn3)n2)cc1 | 50% | -5.49
CCC(CC)c1cc([C@H]2CN3CC[C@H]2C[C@@H]3CO)nc(-c2ccncc2)n1 | 25% | -2.22
O=C(NCc1ccccc1)N1Cc2ccccc2-n2cccc2[C@H]1c1ccccc1 | -9% | 1.11
O=C(Cc1c[nH]c2ccccc12)N1CCN(Cc2nnn3c2CO[C@H](c2cccc(F)c2)C3)CC1 | -6% | 0.79
CC(Cc1ccccc1Br)NC(C)c1cccnc1 (stereo unspecified) | 2% | -0.27
COCCn1cc(C(=O)N[C@H]2C[C@@](CO)(c3ccccc3)C2)nn1 | 1% | -0.11
CC(C)(N)Cc1ccc(C(F)(F)F)cc1 | 1% | -0.09
CN1CCN2c3cccc(Cl)c3CC3(C(=O)NC(=O)N(c4ccc(F)cc4)C3=O)C2C1 (stereo unspecified) | 4% | -0.49
O=C(COc1ccccc1)N1CCCCC[C@@H]1CN1CCCC1 | 1% | -0.2
COCCn1ccc(C(=O)NC(C)(C)c2ccc(F)cc2Cl)n1 | 4% | -0.52
CN(C)c1ccc(CN2CCN(CCO)[C@@H]3CS(=O)(=O)C[C@@H]32)cn1 | -3% | 0.58
COCCN1C[C@@H]2CC[C@H]1CN(C(=O)c1cc(C(C)C)on1)C2 | 4% | -0.35
COc1ccc(NC(=O)CN2CC=C(c3cnn(C)c3)CC2)cc1Cl | -9% | 1.67
CN1CC[C@@]2(CCCN(c3ccncc3F)C2)C1 | -8% | 0.76
Cc1cc(C(=O)NC2CC(C)n3ccnc32)nn1C(C)C (stereo unspecified) | 62% | -7.62
CN(Cc1ccccc1)C[C@H]1C[N@@]2CC[C@H]1C[C@@H]2CNC(=O)c1ccccc1 | 11% | -1.99
CCCCOc1ncccc1CNC(=O)C1CN2CCCC2CO1 (stereo unspecified) | -1% | 0.09
Clc1cccc2c(N3CC[C@]4(CCNC4)C3)ccnc12 | 23% | -3.12
C#CCN(C)C[C@H]1C[N@@]2CC[C@H]1C[C@@H]2CNC(=O)c1ccccc1 | 33% | -3.75

Compound | % Inhibition | Z score
C[C@@H](Cc1ccccc1F)NCC1(CO)CCCC1 | -3% | 0.57
CN1CCC2CCN(C(=O)Nc3nccs3)C2C1 (stereo unspecified) | -8% | 0.77
Cc1ncsc1CN1C[C@@H]2CC[C@H]1CN(Cc1c(C)noc1C)C2 | -5% | 0.89
CC(C)n1ccc(C(=O)NC2CC(C(=O)O)c3ccccc32)n1 (stereo unspecified) | -1% | 0.16
Fc1cc(CNCC(F)F)ccc1Cl | -7% | 0.98
CC(C)(C)OC(=O)N1[C@@H]2CC[C@H]1[C@@H]1C[C@]1(C(=O)O)C2 | -10% | 1.06
C[C@]1(c2ccccc2Cl)NC(=O)N(CC(=O)Nc2ccc(Cl)cc2C(=O)c2ccccc2)C1=O | -1% | 0.1
c1cc2c(c(-c3cnccn3)c1)CCNC2 | -4% | 0.84
CCOc1ccc(NC(=O)CN2CC=C(c3cnn(C)c3)CC2)cc1 | -9% | 0.93
CN1CCC[C@@]2(CCN(c3ccncc3C3CC3)C2)C1 | 0% | 0.05
CN1CC[C@]2(CCN(c3ccnc4ccsc34)C2)C1 | 98% | -10.65
COc1ccc2c(c1)OC[C@@]1(C(=O)O)CN(CCC(F)(F)F)C[C@@H]21 | 3% | -0.33
C=CCCC(CN1C[C@H]2CC=CC[C@H]2C1)Oc1ncc(F)cn1 (stereo partly specified) | 75% | -13.95
Cc1cc(C(=O)NC2CC2)nn1[C@@H](C)C1CC1 | -5% | 0.91
CN(C)C1(CNc2ccc(C#N)c(Cl)c2)CCOCC1 | -5% | 0.53
O=C(c1cc(F)cc(F)c1)N1CCC2(CC1)N(c1ccccc1)C(=O)CS2(=O)=O | -15% | 2.33
c1ccc2c(CN3CCCCCC3)c[nH]c2c1 | 5% | -0.53
CCC(CC)c1cc([C@H]2CN3CC[C@H]2C[C@@H]3CNS(=O)(=O)Cc2ccccc2)nc(-c2ccncc2)n1 | 75% | -9.43
CCCc1cncnc1N1C[C@H]2CC[C@@H](C1)N(CCC)C2 | 7% | -1.29
C=CCN(C)C[C@H]1CN2CC[C@H]1C[C@@H]2CNC(=O)Nc1ccc(OC(F)(F)F)cc1 | 57% | -4.08
Cc1ccc(CN2CCN(C(=O)Cc3cccnc3)[C@H]3CS(=O)(=O)C[C@H]32)o1 | 5% | -0.92

Compound | % Inhibition | Z score
CC1CCCC2CCCN(Cc3nc4c(cnn4C)c(=O)[nH]3)C12 (stereo unspecified) | -8% | 0.94
O=C(CNc1ccc(Cl)c(F)c1)N1CCC2(CC1)OCCO2 | 28% | -3.19
CC(C)CCC(=O)N1CCC2CCN(C)CC21 (stereo unspecified) | -3% | 0.4
Cc1ccc2c(c1)CCCN2C(=O)CN1CC=C(c2cnn(C)c2)CC1 | 55% | -3.45
O=C(c1ccccc1)c1cc(Cl)ccc1NC(=O)[C@H]1CC(=O)N(c2ccc(F)cc2)C1 | 56% | -9.01
Cc1nc[nH]c1CN1C[C@H]2CC[C@@H](C1)N(C(=O)Cc1ccncc1)C2 | -5% | 0.88
Cc1ccc(CNc2ncnc3[nH]ncc23)c(-n2cc(Cl)cn2)n1 | 12% | -2.28
Cc1oncc1C(=O)N1C[C@H](c2cc(F)cc(F)c2)[C@@H]2[C@H]1C1CCN2CC1 | -4% | 0.74
Cc1cc(C)n2ncc(CN3C[C@@H]4CC[C@H](C3)C(=O)N4)c2n1 | -11% | 1.38
O=C(c1ccncc1F)N1C[C@H]2CC[C@@H](C1)N(CC1CC1)C2 | 2% | -0.29
O=c1ccc(-c2cncnc2)c2n1C[C@H]1C[C@@H]2CN(S(=O)(=O)c2ccccc2)C1 | -11% | 1.78
c1cc2c(cc1CCN1CCCC1)CCO2 | -12% | 1.27
Cc1cnc(N2C[C@H]3CN(C)C[C@H]3C2)c(Br)c1 | -1% | 0.19
c1ccc2c(c1)C[C@H](Cc1ccc3c(c1)CNCC3)CO2 | 3% | -0.36
Fc1cnc(N2C[C@@H](c3ccccc3)[C@@H]3[C@H]2C2CCN3CC2)nc1 | -13% | 2.17
CCCS(=O)(=O)Nc1ccc(=O)n2c1[C@@H]1C[C@@H](CN(C(=O)Nc3ccc(F)cc3)C1)C2 | 27% | -3.06
C=CCCC(CN1C[C@H]2CC=CC[C@H]2C1)Oc1ccnc(C)n1 (stereo partly specified) | 3% | -0.6
Cn1nc(C(=O)N2CCC3(CC2)OCCO3)c2ccccc2c1=O | -14% | 2.25
COCCn1ccc(C(=O)N[C@H]2CCc3nc(C(C)C)nn3C2)n1 | 71% | -11.17
Cc1sc2ncnc(N3CCN4CCC[C@H]4C3)c2c1C | -5% | 0.64
